# Screening results: PubChem BioAssay, Broad Institute
# A selection: hits, their analogues and other compounds. The true share with any hit is near 3.7%.
# Wnt bcat act – Wnt/beta-catenin pathway activators, primary screen, cell-based, plate reader, single point; AID 743398, 2014; Wnt/beta-catenin reporter cell assay, activator; activation, % at 9.35 µM; actives 1.2% (n = 300,000); in the data active = activation above about 30%, passing the limit was not always enough; inconclusive = no clear call, values can overlap the other calls;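 note: 0% = neutral control wells and 100% = positive control wells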
# MITF act – activators of MITF-driven TRPM1 promoter reporter, primary screen, cell-based, SK-MEL-5, luciferase, single point | SK-MEL-5 TRPM1-promoter luciferase, 24 h; % of positive control, neutral wells = 0 | activation, % at 12.5 µM | actives 0.75% (n = 300,000) | AID 588334, 2011;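 active = mean activation of at least 80% with every replicate also reaching 80%; inconclusive = mean reaches 80% but some replicate falls short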;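 note: 0% = neutral control wells and 100% = parthenolide positive control wells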
# Ecoli rRNA inh – reduced GFP signal of wild-type E. coli, primary screen, bacterial rRNA inhibitor project, GFP/RFP fluorescence, OD600, single point; GFP signal change (wild-type ribosome), % (concentration not given with the values); E. coli WT GFP vs humanized-ribosome RFP mutants, 24 h; stronger effect = lower value; DMSO median 0, no signal -100; actives 1.6% (n = 350,000); AID 720706, 2013;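 active = significant combined selectivity score with lowered wild-type GFP, culture density cut under 30%, mutant RFP and density less affected; inactive = any of these conditions unmet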
# esBAF inh – Bmi1 luciferase reporter increase in mESCs, primary screen, esBAF inhibitor project, mouse ES cells, Bmi1 luciferase knock-in, single point | 24 h; 100% = twice the neutral-well signal | reporter increase, % at 12.5 µM | actives 2% (n = 350,000); in the data active = activation above about 40%; inconclusive = no clear call, values can overlap the other calls;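 note: 0% = median of the plate's neutral control wells and 100% = double that signal; a rise in the Bmi1 reporter signal indicates esBAF inhibition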
# AF4-AF9 inh – inhibitors of AF4 peptide binding to AF9, primary screen, biochemical, AlphaScreen, biotin-AF4 peptide, FLAG-AF9, single point; Protein AF-9 (Homo sapiens), P42568; inhibition, % at 10 µM; actives 0.47% (n = 350,000); AID 651704, 2012;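 active = every replicate reaching a set inhibition limit, whatever the replicate mean, cut at about 25% in these data; inconclusive = mean inhibition reaches that limit but some replicates miss it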;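 note: 0% = plate neutral control median and 100% = total signal loss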
# Target sequence (P42568 whole entry, looked up): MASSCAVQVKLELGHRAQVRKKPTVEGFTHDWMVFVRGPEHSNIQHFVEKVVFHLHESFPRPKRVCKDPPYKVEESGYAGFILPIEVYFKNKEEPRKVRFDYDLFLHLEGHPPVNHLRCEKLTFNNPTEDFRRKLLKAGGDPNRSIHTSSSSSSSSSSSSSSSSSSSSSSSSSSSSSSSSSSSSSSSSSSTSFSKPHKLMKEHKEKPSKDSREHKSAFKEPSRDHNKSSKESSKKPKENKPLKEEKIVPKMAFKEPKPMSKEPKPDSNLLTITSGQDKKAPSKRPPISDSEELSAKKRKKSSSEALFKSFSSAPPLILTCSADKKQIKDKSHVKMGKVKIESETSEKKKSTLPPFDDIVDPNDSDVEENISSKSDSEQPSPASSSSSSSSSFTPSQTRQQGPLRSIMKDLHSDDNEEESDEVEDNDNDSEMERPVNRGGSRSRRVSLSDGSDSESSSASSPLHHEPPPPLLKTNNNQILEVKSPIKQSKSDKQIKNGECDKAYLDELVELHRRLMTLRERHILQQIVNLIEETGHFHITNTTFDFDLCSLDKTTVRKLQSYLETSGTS
# Numbers without * were called inactive; ? = inconclusive; / = no result given; ! = repeats disagree.
SMILES,Wnt bcat act,MITF act,Ecoli rRNA inh,esBAF inh,AF4-AF9 inh
COc1cc(C(=O)ON=C2C=C(C)C(=O)C(C)=C2)cc(OC)c1OC,-2,-9,23,/,4
N/C(=N\OC(=O)c1cccs1)c1ccc(Cl)cc1,57*,/,2,14,/
CNC[C@@H]1Oc2c(NS(=O)(=O)c3ccc(Cl)cc3)cccc2C(=O)N([C@H](C)CO)C[C@H]1C,/,/,1,-6,0
Cc1ccc2nc(CSc3nc(C)ccc3C#N)[nH]c2c1,-1,0,7,-40,-28
Cc1[nH]c2ccccc2c1C(=O)C(=O)NCc1nnnn1-c1ccc(F)cc1,0,/,9,-1,0
Cn1cccc1/C=N/NC(=O)c1sc2cc(Cl)ccc2c1Cl,6,/,-21,/,0
C[C@H](O)[C@@H]1C(=O)N2CCc3c([nH]c4c(-c5ccccc5)cccc34)[C@@H]2C[C@@H]1N(C)C(=S)NCCc1ccccc1,-6,/,6,/,/
C[C@H]1CN([C@@H](C)CO)C(=O)Cc2cc(NC(=O)NC3CCCCC3)ccc2O[C@@H]1CN(C)Cc1ccc(-c2ccccc2)cc1,/,/,4,7,-1
COCCCNC(=O)COc1ccc(Cl)c(C)c1,7,/,/,10,/
CCN(CC)CCn1c(SCC(=O)Nc2cccc(OC)c2)nc2c(sc3ccccc32)c1=O,-1,-20,-21*,/,-2
CC(=O)Nc1ccc2nc(-c3cccn3C)[nH]c2c1,8,/,4,51*,-5
Cc1cc(NC(=S)Nc2cccnc2)ccc1Br,-2,5,-46*,-2,2
Cc1cc(SCc2ccc(Cl)cc2Cl)nc(=O)[nH]1,1,11,-31*,-4,-1
COc1ccc(-c2nc3ccccc3nc2-c2ccccc2)cc1,/,-8,-23,-1,-2
CCN(CC)CCn1c(SCC(=O)NCCC2=CCCCC2)nc2c(sc3ccccc32)c1=O,2,-14,1,/,1
C[C@H](O)[C@@H]1C(=O)N2CCc3c([nH]c4cccc(-c5ccccc5)c34)[C@@H]2C[C@@H]1N(C)CC1CCCCC1,1,/,-1,/,/
CN(CCO)C(=O)c1ccc(-c2nn(C)c(=O)c3ccccc23)cc1,34*,-14,-7,/,-1
COCCN(C(=O)CSc1nnc(-c2ccccc2F)n1C)c1c(N)n(Cc2ccccc2)c(=O)[nH]c1=O,-1,-1,/,0,3
CC(CC(=O)c1cccs1)CC(=O)c1cccs1,15,69,-19,70*,-7
CCc1cc(C(=O)COc2ccc(F)cc2)c(O)cc1O,42*,44,-26,/,-1
CCC(CC)c1nnc(NC(=O)COc2ccc3c(c2)OCO3)s1,1,8,-5,0,-5
CCOc1ccccc1OCCOCCOc1ccccc1[N+](=O)[O-],6,3,/,/,2
CCc1ccccc1OCC(=O)N(CC)CC(=O)NCc1ccc(F)cc1,-2,-13,-9,/,-1
Cc1ccc(COc2ccc3c(c2)OCO3)cc1,33*,60,0,21,2
COc1cc(CN2CC3(CN(C(=O)Nc4c(C)noc4C)C3)c3c(n(C)c4cc(OC)ccc34)[C@@H]2CO)cc(OC)c1,/,/,-2,/,-2
SMILES,Wnt bcat act,MITF act,Ecoli rRNA inh,esBAF inh,AF4-AF9 inh
CC(C)(C)c1ccc(C(=O)c2cn[nH]c2-c2ccccc2O)cc1,19,45,-22*,63*,2
CC1CCC(NC(=O)c2ccc(NC(=O)CC3SC(N4CCCC4)=NC3=O)cc2)CC1 (stereo not drawn),28,76,1,66*,-13
Nc1n[nH]c(-c2ccc(F)cc2)n1,1,/,/,0,/
CCOc1cccc(OCCOc2ccccc2[N+](=O)[O-])c1,/,?,/,80*,/
CCOC(=O)c1ccc2[nH]c3c(c2c1)CCCC3O (stereo not drawn),1,24,-32*,/,4
CC1(C)Cc2c(cnn2-c2ccc(F)cc2)C(NC(=O)c2ccco2)C1 (stereo not drawn),0,16,-1,19,1
CCSc1nnc(NC(=O)c2csc(C)c2)s1,18,84*,/,38,/
CCc1cc(-c2n[nH]c(=S)n2-c2ccccc2C)cs1,-5,-2,/,4,/
CCCCCN(C(=O)CCC(=O)OCC(=O)N(C)C1CCCCC1)c1c(N)n(CCCC)c(=O)[nH]c1=O,3,-2,-5,/,-4
CCNc1c([N+](=O)[O-])c(=O)n(CC)c2ccccc12,2,/,-33*,/,-5
Cc1nc2ncnn2c(C)c1CCC(=O)NCCCN1CCN(c2cccc(Cl)c2)CC1,/,8,/,3,/
O=C(CCn1c(=O)c2cccn2c2ccccc21)Nc1ccc(F)cc1,0,-6,-18,1,2
COc1ccc(CCNC(=O)C2CCN(S(=O)(=O)c3ccc(C)cc3)CC2)cc1OC,62*,-6,-8,-10,-3
COc1ccc(CN(C)C[C@@H]2Oc3ccc(NS(=O)(=O)c4ccc(OC)cc4)cc3CC(=O)N([C@H](C)CO)C[C@@H]2C)cc1,/,/,-4,0,3
c1ccc(CN2CCN(C(c3ccccc3)c3ccccc3)CC2)cc1,-2,-1,-24*,-7,6
COc1ccc(NC(=O)CCNC(=O)c2ccccc2Cl)cc1S(=O)(=O)N1CCCCC1,-1,/,12,-5,-4
COc1ccc(CN(C)S(=O)(=O)c2nnc(NC(=O)c3cccc(OC)c3)s2)cc1,-1,-8,-9,5,-5
CC(=O)N1CCCCN2[C@H](CO)[C@H](c3ccc(-c4ccccc4)cc3)[C@H]2C1,/,/,1,1,-2
CC(C)(C)c1ccc(C(=O)NC(=S)NNC(=O)COc2ccccc2)cc1,23,20,/,27,-1
O=C(Nc1ccccc1)N1CCN(c2nc(-c3ccccc3)ns2)CC1,3,/,-30*,/,3
COc1ccc(OCc2cc(C(=O)N3CCCCCCC3)no2)c(Cl)c1,14,28,-44,/,-1
O=c1cc(-c2cccc(Cl)c2)oc2cccc(O)c12,7,14,2,39,4
O=C(Nc1ccc2ccccc2c1)c1cc(F)c(F)cc1Cl,15,/,6,78*,-2
Cc1ccc(NC(=O)CC2CCCC2)c(Br)c1,10,57,6,50*,0
CCOC(=O)c1ccc(NC(=O)c2ccccc2[N+](=O)[O-])cc1,9,54,/,73*,/
CC(=O)Oc1ccc(C)cc1-n1nc2ccccc2n1,77*,/,/,40,/
